# High-throughput results as filed in PubChem.
# D2 ag-1: agonists of human D2 dopamine receptor; 340,000 compounds, 0.53% hits; HEK293 T-REx D2 cells, calcium flux agonist mode; activation, % at 2 µM;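 active means activation over 3 SD above normal in the single-dose calcium agonist read, cut at about 30% in these data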; further: 0% is about no effect
#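 Agonism scored from kinetic calcium signal (1 read/sec, 180 s) following compound pin transfer, after a 10 s baseline. Cells: HEK293 Trex line expressing inducible D2 receptor coupled to calcium, dye-loaded after overnight culture at 30 C.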
# D2 PAM-1: positive allosteric modulators of human D2 dopamine receptor; 340,000 compounds, 0.34% hits; potentiation, % at 10 µM; HEK293 T-REx D2, calcium flux, EC20 dopamine potentiation;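 active means potentiation over 3 SD above the plate norm, cut at about 30% in these data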; further: 0% is about no effect
#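 Tetracycline-induced Hek293 Trex D2 cells, force-coupled to calcium, loaded with no-wash calcium dye. Compound added with 180 s kinetic read for agonism, then EC20 dopamine and a further 180 s read for potentiation.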
# D2 PAM-2: human D2 receptor positive allosteric modulation; P14416; 360,000 compounds, 0.23% hits; potentiation, % (no concentration beside the values); AID 624464; DiscoveRx D2 beta-arrestin cells, luminescence, 90 min; 100% = 57 uM dopamine signal; in the data active means potentiation above about 50%; inconclusive means mostly about 30% to 49%
#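 PathHunter beta-arrestin assay in DiscoveRx D2 cells. Compounds were added with an EC20 of dopamine (50 nM final) for 90 min at 37 deg C. Luminescence was read 1 h after detection reagent, with 57 uM dopamine as the EC100 control.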
# D2 antag: antagonizes the human D2 dopamine receptor | HEK293 TREx D2 cells, calcium flux, dopamine EC80 | inhibition, % at 10 µM | 340,000 compounds, 2% hits | AID 485344; in the data active means inhibition above about 30%; inactive means below that, where a call was filed; further: 0% is about no effect
#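 In this primary screen, negative modulation is detected by tracking calcium flux after an EC80 dopamine challenge in inducible HEK293 T-REx D2 cells preexposed to test compound for 180 s.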
# D2 ag-2: human D2 receptor agonism in beta-arrestin assay; P14416; activation, % (test concentration not listed); 360,000 compounds, 0.084% hits; DiscoveRx PathHunter D2 beta-arrestin, luminescence, 90 min; 100% = 57 uM dopamine signal; AID 624465; in the data active means activation above about 40%; inconclusive means between about 15% and that limit
#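 Agonist mode: compounds alone added to overnight-plated D2 PathHunter cells for 90 min at 37 C, with 57 uM final dopamine (EC100) defining full response. Beta-arrestin recruitment detected by chemiluminescent reagent, read after 1 h at ambient temperature.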
# D3 arrestin ag: confirmation of human D3 dopamine receptor agonists, beta-arrestin | Potency, µM (top dose mostly 76.9 µM), for the others: top-dose activation, most hits filed as activators | 2,300 compounds, 4% hits | AID 720506 | shares compounds with D2 ag-1 | DiscoveRx D3 beta-arrestin cells, luminescence, 90 min;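 further: potency means the concentration at half of the fitted maximal effect; 100% = dopamine control response; nearly all actives have a fitted effect of over 70% in size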
# Target sequence (P35462 whole entry, looked up): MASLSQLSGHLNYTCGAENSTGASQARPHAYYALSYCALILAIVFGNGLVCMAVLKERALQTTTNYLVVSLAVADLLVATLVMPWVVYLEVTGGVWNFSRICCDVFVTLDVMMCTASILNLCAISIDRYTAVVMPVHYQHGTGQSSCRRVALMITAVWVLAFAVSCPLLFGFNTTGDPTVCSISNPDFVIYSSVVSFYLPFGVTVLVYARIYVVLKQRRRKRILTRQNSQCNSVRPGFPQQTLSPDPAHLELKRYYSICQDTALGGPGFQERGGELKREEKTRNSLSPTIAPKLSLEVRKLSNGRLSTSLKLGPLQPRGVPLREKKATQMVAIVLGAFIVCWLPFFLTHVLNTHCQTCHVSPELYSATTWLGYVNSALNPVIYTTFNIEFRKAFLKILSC
# D2 ag-3: activates human D2 dopamine receptor in D3 counterscreen | shares compounds with D2 ag-1 | DiscoveRx PathHunter D2 beta-arrestin, luminescence, 90 min; response scale: percent relative to full dopamine signal | Potency, µM (top dose mostly 76.9 µM), without a hit: top-dose activation, most hits filed as activators | 2,300 compounds, 5.9% hits; further: potency means the concentration at half of the fitted maximal effect; % of control where 0% means no effect; nearly all actives have a fitted effect of over 70% in size
# An asterisk follows results filed as active; ? = inconclusive; nt = no result given. Hits are enriched below; roughly 2.4% of the tested compounds scored in any of these assays. Unless noted, the call rests on the fitted dose curve; in most records, active means well fitted activation curve with a large enough effect; inconclusive means small, poorly fitted or top-dose-only effect; inactive means flat fitted curve, though single readings scatter.
SMILES,D2 ag-1,D2 PAM-1,D2 PAM-2,D2 antag,D2 ag-2,D3 arrestin ag,D2 ag-3
Cc1cc(C)n2nc(C(=O)Nc3ccn(Cc4ccccc4C)n3)cc2n1,51*,0,-1,-8,0,2%,-2%
O=C(c1ccc(F)c(S(=O)(=O)N2CCOCC2)c1)N(c1ccccc1)c1ccccn1,nt,nt,-1,nt,-1,-7%,?
CC(C)(C)c1ccc(OCC(=O)Nc2c(C(=O)c3ccc(F)cc3)oc3ccccc23)cc1,nt,5,nt,nt,nt,nt,nt
O=C(O)c1ccccc1SC1CC(=O)N(c2cccc3ccccc23)C1=O (centres undefined),41*,-23,-2,-8,-1,-3%,-4%
Cc1ccc(-c2nn(-c3cccc(F)c3)cc2CN(Cc2nccn2C)C(C)C)o1,-1,-15,-18,3,-4,nt,nt
COc1ccc(C2=NOC3(CC(=O)N(c4ccc5ccccc5c4)C3=O)C2)c(OC)c1 (centres undefined),6,3,5,14,1,5%,1%
O=C(CN1CCN(c2ccc([N+](=O)[O-])cc2Cl)CC1)N1CCOCC1,0,-4,1,-9,-1,nt,nt
CCOC(=O)c1[nH]c(C)c(C(=O)N2CCN(c3ccccc3)CC2)c1C,31*,-5,-18,23,-3,2%,2%
FCCCOc1ccc(CN2CCN(c3ccccc3F)CC2)cc1,nt,-23,-7,nt,8,?,?
O=C(NCc1cccs1)c1csc([C@@H]2O[C@H](CO)[C@H](O)[C@H](O)[C@H]2O)n1,nt,nt,-9,nt,-4,nt,nt
Nc1cc(=O)nc(SCC(=O)N2CCN(c3ccccc3)CC2)n1-c1ccc(F)cc1,28,-5,-6,-19,0,-21%,-1%
CCCN1CCC(NC(=O)Cc2ccccc2C)CC1,1,-13,-5,1,-4,nt,nt
OCC(O)CN1CCN(c2ccccc2)CC1 (centres undefined),82*,-22,-16,59*,14,-5%,17%
CCOC(=O)N1CCC(N2CCN(c3ccccc3)CC2)CC1,45*,-11,9,74*,?,?,?
Cc1cc(F)ccc1S(=O)(=O)N1CCCOC1CNC(=O)C(=O)NCCCN1CCOCC1 (centres undefined),32*,-7,-23,20,3,nt,nt
CS(=O)(=O)N(CC(=O)N1CCN(Cc2ccccc2)CC1)c1ccccc1Br,2,-7,-5,6,-6,nt,nt
CN(C)c1nc(SCC(=O)Nc2ccc(Cl)c(Cl)c2)nc(N2CCOCC2)n1,-2,nt,-7,12,3,nt,nt
Cc1ccc2c(c1)-c1onc(C(=O)N3CCN(c4ccc(Cl)cc4)CC3)c1CO2,1,2,nt,nt,nt,nt,nt
COCCNC(=O)c1ccc2c(=O)n(CCc3ccccc3)c(SCC(=O)CC(=O)OC)nc2c1,0,0,nt,nt,nt,nt,nt
COc1cc(Br)cc(CN2CCN(c3ncccn3)CC2)c1O,76*,-18,81*,74*,52*,?,7.9µM*
COc1ccccc1N1CCN(Cc2ccc(O)c3ncccc23)CC1,0,16,-28,-26,-10,nt,nt
CCOc1ccccc1CN1C(=O)c2ccccc2C1C(=O)NC1CCCCCC1 (centres undefined),0,-4,nt,nt,nt,nt,nt
NC(=O)CC(NC(=O)c1cccc(Br)c1)c1ccc(NCC2CC2)c([N+](=O)[O-])c1 (centres undefined),0,-9,-11,38*,-3,nt,nt
Cc1nc2ncnn2c(C)c1CCC(=O)NCCCN1CCN(c2cccc(Cl)c2)CC1,76*,-18,-1,72*,?,9%,?
CCc1ccccc1NC(=O)C(=O)NCCc1sc(-c2cccc(C)c2)nc1C,nt,2,nt,nt,nt,nt,nt
SMILES,D2 ag-1,D2 PAM-1,D2 PAM-2,D2 antag,D2 ag-2,D3 arrestin ag,D2 ag-3
COc1ccc(C)cc1NC(=O)NC(C)c1ccc2c(c1)OCO2 (centres undefined),65*,-22,-30,8,-3,-5%,-6%
COC(=O)c1[nH]c2ccccc2c1NC(=O)C(C)N1CCN(C(=O)c2ccco2)CC1 (centres undefined),47*,-12,-19,6,?,?,17%
COc1ccc(NC(=O)Cn2c(SCc3ccc(F)cc3)nc3cccnc32)c(OC)c1,0,4,nt,nt,nt,nt,nt
Cc1c(C)n(Cc2ccc(F)cc2)c2ccc(C(=O)Nc3ccc(Cl)cc3)cc12,0,7,nt,nt,nt,nt,nt
CCCCOc1ccc(S(=O)(=O)NCc2csc(-c3ccc(OC)cc3)n2)cc1,1,-5,nt,nt,nt,nt,nt
COC(=O)c1ccc(O)cc1,-1,-1,0,-9,0,nt,nt
CCOC(=O)C1(Cc2cccc(OC)c2)CCN(Cc2cnc(SC)nc2)CC1,59*,-19,3,93*,-2,0%,?
CN(C)S(=O)(=O)c1ccc(Cl)c(NC(=O)CN2CCN(c3ccccn3)CC2)c1,69*,-25,3,27,?,?,32µM*
COc1cccc(S(=O)(=O)NCc2ccc(C(=O)N3CCN(c4ccccc4)CC3)cc2)c1,59*,-16,5,56*,?,-5%,?
O=C(c1ccc(Cl)cc1)N1CCN(CCOc2ccccc2)CC1,74*,-22,-2,76*,?,0.1µM*,25µM*
CCOC(=O)C1CCCN(C(=O)Cn2nc(C)c3c(C)n(-c4ccccc4)nc3c2=O)C1 (centres undefined),25,3,-6,-7,-3,-10%,-7%
COc1ccc2c(CNCCc3ccccc3OC)c(C(=O)O)n(Cc3ccc(F)cc3Cl)c2c1,1,-2,nt,nt,nt,nt,nt
COc1cc2c(cc1OC)CN(Cc1cccs1)CC2,1,-26,-20,-3,-5,nt,nt
COc1cc2c(C(=O)NCCCN3CCN(c4cccc(Cl)c4)CC3)cn(C)c(=O)c2cc1OC,4,-26,-31,-7,3,nt,nt
O=c1[nH]c(-c2ccco2)nc2sc3c(c12)CCCC3,52*,-21,-7,9,0,-5%,-5%
O=C(NC1CC(=O)N(c2ccc(F)cc2)C1)C1CCCC1 (centres undefined),1,-6,nt,nt,nt,nt,nt
Cc1ccc(NS(=O)(=O)c2c(C)nc3sccn3c2=O)c(Cl)c1,1,19,nt,nt,nt,nt,nt
Cc1ccc(CNC(=O)CC(C)CC2=NS(=O)(=O)c3ccccc3N2)cc1 (centres undefined),0,-9,nt,nt,nt,nt,nt
COc1ccccc1N1CCN(C2CCN(S(=O)(=O)c3ccc(NC(C)=O)cc3)CC2)CC1,49*,-16,-16,32*,?,-13%,20%
[O-]/[N+](=C/c1ccccc1)c1ccccc1,0,-13,-8,-8,-3,2%,-3%
Oc1c(CN2CCN(c3ccccn3)CC2)cc(Cl)c2cccnc12,83*,-31,-63,89*,-16,-21%,?
